The text below walks through data of PubChem BioAssay AID1209 (Sanford-Burnham Center for Chemical Genomics, 2008).

SMILES strings stand for the structures. The whole screen tested about 190,000 compounds, of which about 810 (0.43%) were called active. Cut-off read from the data, not from the text of the source: active = inhibition above about 50%; inactive = the rest. Many of the other results were omitted from the sample, so actives are more common in it than they were.

Mannose-6-phosphate isomerase (Homo sapiens), sequence (P34949 whole entry, looked up): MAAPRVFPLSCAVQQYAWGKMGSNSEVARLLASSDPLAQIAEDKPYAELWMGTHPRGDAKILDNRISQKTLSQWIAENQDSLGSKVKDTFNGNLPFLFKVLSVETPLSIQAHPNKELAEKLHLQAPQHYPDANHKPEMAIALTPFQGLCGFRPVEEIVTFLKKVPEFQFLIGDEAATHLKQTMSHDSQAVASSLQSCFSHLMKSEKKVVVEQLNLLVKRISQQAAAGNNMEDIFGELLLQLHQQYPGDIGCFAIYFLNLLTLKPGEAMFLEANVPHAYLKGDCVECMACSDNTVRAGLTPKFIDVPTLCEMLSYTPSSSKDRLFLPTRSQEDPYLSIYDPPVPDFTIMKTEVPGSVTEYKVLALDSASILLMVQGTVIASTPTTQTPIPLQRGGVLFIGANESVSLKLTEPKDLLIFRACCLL

This experiment addresses Mannose-6-phosphate isomerase (Homo sapiens) (UniProt P34949). Kind of experiment: MPI enzyme activity inhibition – biochemical, fluorescence intensity, coupled assay, primary screen (AID 1209).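 Note: plate controls were DMSO vehicle for no effect and wells lacking substrate for full effect.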 The settings on record: purified PMI enzyme, at 20 µM, active compounds read high.
The term inhibition denotes the change of the read-out against control, counted positive when it falls. On to `CCN(CCn1cccn1)C(=O)c1cc(COc2c(F)cccc2F)on1`, for which the inhibition was 5.3% (inactive).

For the molecule `S=C(N/N=C/c1ccccc1Cl)Nc1ccccc1`, the inhibition is 12.3% (inactive).

For `NNC(=O)CNc1cccc(Cl)c1`, the inhibition was -2.4% (inactive).

In the case of `CCOC(=O)Cc1csc(NC(=O)NC2(C(F)(F)F)Oc3cc(Cl)c(Cl)cc3O2)n1`, the inhibition was 57.5% (active).

As for `CCCC(C(=O)O)N1C(=O)/C(=C2\C(=O)N(C)c3ccccc32)SC1=S` (centres undefined), the inhibition is 16.5% (inactive).

With `COc1cccc(N(C(=O)Cn2nnc3ccccc32)C(C(=O)NCc2ccco2)c2cccnc2)c1` (centres undefined), the inhibition was 1.5% (inactive).

As to `Nc1ccccc1NC1CCCCC1`, the inhibition is 64.3% (active).

As to `O=C(NCc1ccncc1)c1ccc(N2CCCC2)c([N+](=O)[O-])c1`, the inhibition was 72.1% (active).

In the case of `COCCNC(=S)Nc1cccc2cnccc12`, the inhibition was 17.7% (inactive).

Turning to `CCOC(=O)N1CCN(C(=O)C2CCN(S(=O)(=O)N(CC)CC)CC2)CC1`, the inhibition is -12% (inactive).

With `COc1ccc(N2CCC(CNC(=O)Nc3ccc(C)c(C)c3)C2)cc1` (centres undefined), the inhibition is 43.1% (inactive).

Turning to `COc1ccc(C(=O)CNc2ccc3ccccc3c2)cc1`, the inhibition was 76.9% (active).

For the molecule `CCCOc1ccc(C2/C(=C(/O)c3ccc(F)cc3)C(=O)C(=O)N2CCCN(C)C)cc1` (centres undefined), the inhibition is 16.2% (inactive).

Regarding `Cc1nn(C)c(C)c1C1C(C#N)=C(N)OC2=C1C(=O)CC(C)(C)C2` (centres undefined), the inhibition was -1.4% (inactive).

As for `COc1ccc(C2NC(=O)NC3=C2CCc2ccccc23)cc1` (centres undefined), the inhibition was 70.7% (active).

Turning to `Cc1n[nH]c(=S)n1/N=C/c1ccc(OCc2ccc(Cl)cc2)cc1`, the inhibition is -6.8% (inactive).

On to `Cc1ccc(C2=NN(C(=S)Nc3ccccc3)C(c3ccco3)C2)cc1` (centres undefined), for which the inhibition is 8.2% (inactive).

For the molecule `CCN(CC)C(=O)C(=O)N/N=C/c1ccc(C(=O)O)cc1`, the inhibition was 15.8% (inactive).

Turning to `COc1ccc(C2=C(N)c3ccccc3C2=O)cc1`, the inhibition was 3.9% (inactive).

`Oc1c(C(c2cccs2)N2CCN(c3ccccc3)CC2)sc2ncnn12` (centres undefined): the inhibition is -6.2% (inactive).

Turning to `O=[N+]([O-])c1cc(S(=O)(=O)N2CCCC2)ccc1NCCc1ccccc1`, the inhibition is 4.4% (inactive).

In the case of `O=C(NNC(=O)c1sccc1-n1cccc1)c1ccc(F)cc1`, the inhibition was 0.7% (inactive).

`CN(CC(=O)NC1CCCCCC1)S(=O)(=O)c1ccc2c(c1)n(C)c(=O)c(=O)n2C`: the inhibition was 2.1% (inactive).

With `O=C(COC(=O)C(Cc1ccccc1)NC(=O)c1ccc(Cl)cc1)c1ccc(Cl)cc1` (centres undefined), the inhibition was 111% (active).

For the molecule `COc1ccc(S(=O)(=O)NN=C2CCCCC2)cc1`, the inhibition was -30.4% (inactive).

As for `COc1ccc(C(=O)Oc2ccc(C(=S)N3CCOCC3)cc2)cc1`, the inhibition is 51% (active).

Take `Cc1ccc2nc(N(CCCN(C)C)C(=O)COc3ccc(Cl)cc3)sc2c1`: the inhibition was -9.9% (inactive).

In the case of `COc1ccc(N2C(=O)CC(Sc3ncn[nH]3)C2=O)c(OC)c1` (centres undefined), the inhibition is 73.4% (active).

Regarding `CCC(=O)NC(=S)Nc1ccc(NC(=O)COc2ccc(Cl)c(C)c2)cc1`, the inhibition was 62.3% (active).

In the case of `O=C(NCCN1CCOCC1)c1cc2cc([N+](=O)[O-])ccc2s1`, the inhibition is 5.6% (inactive).

In the case of `CN(C)/C=C1\Oc2ccc3ccccc3c2C1=O`, the inhibition is 86.5% (active).

For the molecule `COc1ccc(Nc2nc(C)cc(=O)[nH]2)cc1`, the inhibition was 5.6% (inactive).

Turning to `COc1ccc(/C=N/Nc2cc(N(C)C)nc(N(C)C)n2)cc1`, the inhibition is 61.2% (active).

As for `O=c1c2cc(Br)ccc2nc(-c2ccc([N+](=O)[O-])cc2)n1O`, the inhibition is -3.6% (inactive).

Consider `Cc1cc2c(cc1C)N(C(=O)CSc1nncn1C)C(C)(C)c1ssc(=S)c1-2`, for which the inhibition is 10.4% (inactive).

On to `COc1cc2c(cc1OC)C(=S)NC1(CCCC1)C2`, for which the inhibition was -19.1% (inactive).

In the case of `Cn1c(=O)n(C)c2cc([N+](=O)[O-])c(N3CCN(S(C)(=O)=O)CC3)cc21`, the inhibition was -6.6% (inactive).

With `Nc1scc2c(C(=O)N/N=C/c3ccc(Cl)cc3)nn(-c3ccccc3)c(=O)c12`, the inhibition is 69.6% (active).

With `O=C(O)c1cc(-c2ccc(/C=C3/SC(=S)N(Cc4ccccc4)C3=O)o2)ccc1Cl`, the inhibition was -29.3% (inactive).

In the case of `COC(=O)CNC(=O)Cn1cnc2sc(C)c(S(=O)(=O)N3CCC(C)CC3)c2c1=O`, the inhibition is -9% (inactive).

For `Cc1csc(SCC(=O)NC(=O)NC2CCCC2)n1`, the inhibition was 5.2% (inactive).

As to `O=C(NCCN1CCCC1)c1ccc(Cn2c(=S)[nH]c3ccc(Br)cc3c2=O)cc1`, the inhibition is -24.9% (inactive).

With `Cc1ccc(Nc2c([N+](=O)[O-])c(=O)n(C)c3ccccc23)cc1`, the inhibition is 3.9% (inactive).

Consider `O=C(Nc1ccc(N2CCN(c3ccccc3)CC2)c(F)c1)C1CC1`, for which the inhibition is -5.7% (inactive).

On to `COc1ccc(-n2c(CN3CCC(C)CC3)nc3ccc([N+](=O)[O-])cc3c2=O)c(OC)c1`, for which the inhibition was 2.1% (inactive).

With `O=C(/C=C/c1ccccc1)Oc1ccccc1C(=S)N1CCOCC1`, the inhibition was 15.6% (inactive).

On to `CCC1(C)SC(N)=NN1C(C)=O` (centres undefined), for which the inhibition was 7.1% (inactive).

Consider `O=C(O)c1csc(Cc2ccccc2)n1`, for which the inhibition is -2.4% (inactive).

Consider `O=[N+]([O-])c1cc(CN2CCCC2)c2cccnc2c1O`, for which the inhibition is 5% (inactive).

`N#Cc1c(NCCCO)nc(-c2ccccc2)c2c1CCCC2`: the inhibition was 13.8% (inactive).

With `COc1ccc(/C=N/NC(=S)Nc2ccccc2[N+](=O)[O-])cc1O`, the inhibition was 9% (inactive).

Consider `O=C1COc2ccc(C(=O)/C=C/c3ccccc3)cc2N1`, for which the inhibition is 7.8% (inactive).

`O=S(=O)(Nc1ccc(Cl)cc1)c1ccc(N2CCOCC2)c(NC(=S)NCCN2CCOCC2)c1`: the inhibition is 12.4% (inactive).

In the case of `C(=N/n1c2ccccc2c2ccccc21)/c1ccco1`, the inhibition is 18.5% (inactive).

As for `CCOC(=O)c1sc(NC(=O)CSc2nc(C)cc(-c3ccccc3)n2)c(C#N)c1C`, the inhibition was 61.2% (active).

For `COc1cc(C(=O)ON=C2C=C(C)C(=O)C(C)=C2)cc(OC)c1OC`, the inhibition was 31.7% (inactive).

`Cc1ccc(NC2=CC(=O)CC(c3ccccc3)C2)cc1` (centres undefined): the inhibition was 7.6% (inactive).

`CCCn1c(CNC(=O)c2ccccc2)nc2ccccc21`: the inhibition was 0.8% (inactive).

As to `O=c1c2c([N+](=O)[O-])cc([N+](=O)[O-])cc2sn1-c1ccc(Br)cc1`, the inhibition is 109% (active).

As for `CC(C)c1ccc(C(=O)CSc2ncn[nH]2)cc1`, the inhibition was 83% (active).

In the case of `CCOc1cc(NC(=O)CCl)c(OCC)cc1NC(C)=O`, the inhibition is -3.2% (inactive).

As to `Cc1ccc2c(c1)n([O-])c1c([n+]2=O)CCCC1`, the inhibition was 17.7% (inactive).

With `COC(=O)c1ccccc1N/C=C1\CCc2c(c(C)nn2-c2ccccn2)C1=O`, the inhibition was 85.2% (active).

For `COC(=O)c1ccc(OC)cc1OCC(=O)N1CCN(c2ccc(F)cc2)CC1`, the inhibition was 13.1% (inactive).

On to `CCCSc1nnc2[nH]c(=O)cc(N)n12`, for which the inhibition is -1.4% (inactive).

In the case of `CCOC(=O)c1cc(-c2ccccc2)sc1NC(=O)c1cc(OC)c(OC)c(OC)c1`, the inhibition is 13% (inactive).

For the molecule `Cc1cccc(C)c1OCc1nnc(NC(=O)CSc2ccc(Cl)cc2)s1`, the inhibition is 9.2% (inactive).

Take `CS(=O)(=O)N1CCN(c2ccc(NC(=O)CSc3nnc(-c4ccco4)o3)cc2)CC1`: the inhibition was -8.2% (inactive).

On to `COc1ccc(-c2csc(NC(=O)C3CC(=O)N(c4ccc5c(c4)OCCO5)C3)n2)cc1` (centres undefined), for which the inhibition was 5.8% (inactive).

For the molecule `c1ccc2c3c([nH]c2c1)-c1[nH]ncc1CC3`, the inhibition was 49% (inactive).

In the case of `Clc1ccc(N=c2ssnc2Cl)cc1`, the inhibition was 78.7% (active).

For the molecule `COCCCn1c(-c2ccco2)nc2ccccc2c1=O`, the inhibition is -0.1% (inactive).

With `Cn1c(=O)c2c(nc(CN3CCOCC3)n2CCCO)n(C)c1=O`, the inhibition is -8.2% (inactive).

For the molecule `Cc1ccc(Oc2ccc(NC(=O)c3ccco3)cc2)cc1`, the inhibition was 6.1% (inactive).

Consider `C/C(=N\NC(=O)CCc1c[nH]c2ccccc12)c1ccc([N+](=O)[O-])cc1`, for which the inhibition was 7.7% (inactive).

For the molecule `Nc1c(NC2CCCCC2)c2ccccc2oc1=O`, the inhibition was 9.2% (inactive).

Turning to `CCn1nc(CC(=O)Nc2nnc(CC(=O)N3CCCC3)s2)c2ccccc2c1=O`, the inhibition was 50.5% (active).

As to `C/C(=C\C(=O)Nc1nccs1)c1ccccc1`, the inhibition was 9.8% (inactive).

Take `CC(C)(C)C1=Nn2c(nnc2-c2n[nH]c3c2CCC3)SC1`: the inhibition is 75.8% (active).

Turning to `CCCn1c(=O)c2ccccc2n2c(SCCOc3ccc(C)cc3)nnc12`, the inhibition is 12.7% (inactive).

On to `COc1ccc(NC(=O)/C=C/c2ccc(OC)c(OC)c2)cn1`, for which the inhibition was -4.6% (inactive).

In the case of `CC(NC(=O)NC12CC3CC(CC(C3)C1)C2)c1ccc2c(c1)OCO2` (centres undefined), the inhibition was -7.3% (inactive).

As for `Cc1[nH]n(-c2ccccc2)c(=S)c1C=Nc1ccc([N+](=O)[O-])cc1`, the inhibition is 69.1% (active).

On to `O=c1c(Cc2ccc(F)cc2)c(O)ccn1CCCn1ccnc1`, for which the inhibition is 3% (inactive).

With `CCN(c1ccccc1)S(=O)(=O)c1ccc(OC)c(NC(=O)CNC)c1`, the inhibition was 7.5% (inactive).

On to `N#C/C(=C/c1ccc(CNS(=O)(=O)c2ccccc2)o1)C(=O)NCc1ccccc1`, for which the inhibition was 7.8% (inactive).

Regarding `CC(/C=C/c1ccccc1)NC(N)=O` (centres undefined), the inhibition is -3.3% (inactive).

For `Oc1ccc(CNc2ccccc2F)c2cccnc12`, the inhibition is 45.3% (inactive).

On to `O=C(Nc1nnc(COc2ccccc2)s1)c1ccco1`, for which the inhibition was 3.1% (inactive).

Turning to `CC(=O)c1c(C)[nH]c(C(=O)O)c1C`, the inhibition was 13.6% (inactive).

In the case of `O=[N+]([O-])c1cc([N+](=O)[O-])c2c(=Nc3ccccc3)n(-c3ccccc3)n(O)c2c1`, the inhibition is 10.6% (inactive).

Turning to `Nc1ccc(N2CCCCC2)cc1N1CCCCC1`, the inhibition was 61.7% (active).

Consider `O=C1c2ccccc2C(=O)N1CC1c2ccccc2CCN1S(=O)(=O)c1cnc[nH]1` (centres undefined), for which the inhibition is 7.7% (inactive).

Turning to `Cn1c(SCC(=O)NCC2CCCO2)nnc1-c1ccc(S(=O)(=O)N2CCCC2)cc1` (centres undefined), the inhibition was -1.5% (inactive).

As for `COc1ccc(NC(=S)Nc2cccc3cnccc23)cc1`, the inhibition is 64.2% (active).

`C/C(CC1CC(C)OC1=O)=N\NC(N)=S` (centres undefined): the inhibition was 17.6% (inactive).

As for `Cc1nc2ccc(NC(=S)NCCCO)cc2nc1C`, the inhibition was -27.3% (inactive).

Regarding `COc1ccc(-c2oc3cc(OC)c(O)c(OC)c3c(=O)c2OC)cc1O`, the inhibition was 3.4% (inactive).

Take `NS(=O)(=O)c1ccc(NCc2c(F)cccc2Cl)cc1`: the inhibition is -1.9% (inactive).

`CCCCn1c(SCC(=O)OCC)nc2c1c(=O)[nH]c(=O)n2C`: the inhibition is 3.6% (inactive).

Regarding `COCCN=C1Sc2nc3ccc(C)cc3cc2CN1Cc1ccco1`, the inhibition is -63.1% (inactive).

As for `CCc1ccccc1N1CSC2=C(C#N)C(c3cc(OC)c(OC)cc3OC)CC(=O)N2C1` (centres undefined), the inhibition is 46% (inactive).

Take `CC[n+]1ccccc1/C=C/c1ccc(N(C)C)cc1`: the inhibition is 26.1% (inactive).

Consider `Cn1c(C(C(=O)NCC2CCCO2)N(CCc2ccccc2)C(=O)Cn2nnc3ccccc32)nc2ccccc21` (centres undefined), for which the inhibition is 2.6% (inactive).
